Measurements taken from ChEMBL document CHEMBL3988442, “University of Dundee, Small-Polar-MMV Screening Library” (2021).
The campaign covered roughly 48,000 compounds. About 13,000 (27%) showed an effect of 50% or more. The list shows a part of the results.

Test system: Wolbachia pipientis
Assay: Anti-Wolbachia Cell-Based Screen
Type: functional
Set-up: scale not given: in the data most compounds retested in dose-response had high values
Details: 5 µM

SMILES	Percent Effect [%]
Cc1noc(C)c1CN(C)C(=O)C1(N)CCCCC1	-29.06
Cc1ccc(-c2nc(CN3CCC(N4CCNC4=O)CC3)co2)cc1	99.39
COc1cccc(N2CCN(CC(O)c3cc(C)sc3C)CC2)c1 (stereo not drawn)	-7.346
COc1ccc(-n2ccc(C(=O)N3CCN(C)CC3C)n2)cc1 (stereo not drawn)	-4.695
O=c1ccc(-c2ccccc2F)nn1CN1CCCCCC1	147.7
CNC(=O)Cc1ccccc1NC(=O)N[C@H]1c2ccccc2C[C@H]1O	73.79
O=C(c1ccoc1)N1CCc2ncnc(NCc3ccccn3)c2CC1	2.356
CS(=O)(=O)NCCCN1CCCC1c1ccccc1 (stereo not drawn)	-6.695
CCCc1nc(CN2CCN(Cc3noc(CCC)n3)CC2)no1	0.9498
COc1cccc(CNCc2ccc(NC(=O)NC(C)C)cc2)c1	98.55
Cc1nc(CC(=O)N2CCCN(c3ccc(F)cc3)CC2)cs1	6.987
O=C(COc1ccc(Cl)cc1)NCc1nncn1C1CC1	-10.37
CN(C)CCNc1cc(-c2ncccc2O)c2cc[nH]c2n1	15.75
CC(NC(=O)N(C)Cc1cccc(OC(F)F)c1)c1nncn1C (stereo not drawn)	-22.06
CCOC(=O)N1CCN(C(=O)C2Cc3ccccc3CN2C)CC1 (stereo not drawn)	6.849
O=C(O)C(F)(F)F.O=C1COC2(CCN(Cc3ccc(F)cc3)CC2)CN1	10.25
CCn1cc(NC(=O)NCC(C)O)cn1 (stereo not drawn)	-13.78
O=C(Cc1ccccc1)N1CCC2(CC(=O)N(c3ccsc3)C2)C1 (stereo not drawn)	4.465
COCCNC(=O)c1cc(COc2cncc(Cl)c2)on1	6.247
COCC1CN(C(=O)c2cccc(C)n2)Cc2ncnn2C1 (stereo not drawn)	-6.948
O=C(C(NCc1cccc(F)c1F)c1ccccc1)N1CCOCC1 (stereo not drawn)	-0.9973
CCc1ccc(CN2C[C@@H](C(=O)O)[C@H](c3ccccc3OC)C2)o1	-18.6
Cc1noc(C2CCC3(CCN(C(=O)C4=CCCCC4)CC3)O2)n1 (stereo not drawn)	-12.42

SMILES	Percent Effect [%]
Cc1ccc2c(c1)OCCCC2NCc1nnc2n1CCCCC2 (stereo not drawn)	-3.349
COCc1ccc(C(=O)N2CCCN(Cc3cscn3)CC2)cc1	110
Fc1cccc(C(NCc2ncc[nH]2)c2ccccn2)c1 (stereo not drawn)	-5.246
CCOc1cccc2c1OCC(C(=O)NS(=O)(=O)c1ccc(Cl)s1)=C2	108.5
CCc1nc(C)c(C(=O)NCCNc2ncccn2)s1	-5.791
N#CCCN(CC1CCOC1)S(=O)(=O)c1c(F)cccc1Cl (stereo not drawn)	4.348
Cc1ccnn1CC(=O)N1CCN(C2CCc3ccccc3C2)CC1 (stereo not drawn)	-4.494
O=C1CCc2cc(C(=O)NCc3ccc(-n4cncn4)nc3)ccc2N1	-4.762
O=C1COC2(CCN(Cc3ccncc3)CC2)CN1CC1CC1	-5.616
CCn1ncnc1CN1CCc2[nH]cnc2C1Cc1ccccc1 (stereo not drawn)	-1.907
CNc1cc(N2CCCC2CNCc2ccccn2)ncn1 (stereo not drawn)	-5.969
CC(C)NC(=O)N1CCn2c(nnc2C2CCCN2)C1 (stereo not drawn)	102.1
NC[C@H]1CC[C@H](C(NC(=O)c2ccccc2)c2ccccn2)CC1 (stereo partly drawn)	-1.705
O=C(O)CSc1nccc(-c2ccc3c(c2)OCO3)n1	78.66
CC(Cn1ccnc1)NC(=O)N1CCCN(Cc2cccs2)CC1 (stereo not drawn)	98.79
Cc1nc(CCC(=O)NC2CCC2)cc(C2CCCNC2)n1 (stereo not drawn)	108.9
Cc1cnn(CC2CCCN2Cc2nnsc2Cl)c1 (stereo not drawn)	-1.868
Cc1nc2sccn2c1C(=O)N1CCc2c(nc(N)[nH]c2=O)C1	-0.7078
Cc1nn(C)c(N2CCOCC2)c1CNC(C)c1cccnc1 (stereo not drawn)	-5.13
CCc1cc(CNC(=O)N(C2CC2)C(C)c2ccco2)[nH]n1 (stereo not drawn)	-14.67
c1ccc(Cn2cc(CNC3CCc4ncnn4C3)cn2)cc1 (stereo not drawn)	1.382
O=C(Cc1cc(-c2ccc3c(c2)OCO3)on1)NC1CCCC1	-5.202
COc1ccc(OC)c(C(C)Nc2nc3c(C)nn(C)c3c(=O)n2C)c1 (stereo not drawn)	-10.12

SMILES	Percent Effect [%]
COCCC(=O)N1CCCC([C@@H]2C[C@H](C(F)F)n3ncnc3N2)C1 (stereo partly drawn)	128.9
Cc1ccc(CNc2cc(N3CCCC3CO)ncn2)s1 (stereo not drawn)	116.3
Cc1nnc(C[C@@H]2COC[C@H]3CN(C(=O)c4ccco4)C[C@@H]23)o1	-16.71
O=C1NCCO[C@H]2CN(C(=O)CCc3ccccc3Cl)CC[C@@H]12	-36.6
CS(=O)(=O)CCN1CCN(c2ccc(Cl)cn2)CC1	-5.169
O=C(NCc1nnc2n1CCCCC2)N(CC1CCOC1)C1CC1 (stereo not drawn)	99.15
CCc1ncc(C(=O)NC(C)(C)C(=O)OC)s1	-4.518
Cc1nc(C)c(CNC(=O)NC(c2nnc3n2CCC3)C(C)C)s1 (stereo not drawn)	-4.122
CN(C)C(C(=O)N1CC(Oc2ccccc2F)C1)c1ccccc1F (stereo not drawn)	-4.147
CCc1noc(C(C)N(C)CC(=O)Nc2cccc(C)n2)n1 (stereo not drawn)	0.4126
CCS(=O)(=O)N1CCC2(CC1)CN(CC1CCOC1)c1ccccc12.O=C(O)C(F)(F)F (stereo not drawn)	101.7
Cc1nc(-c2cc(C(=O)NC(C)(C(=O)O)C(C)C)co2)cs1 (stereo not drawn)	1.094
COc1cc(C(C)NCc2cscn2)ccc1SC(F)F (stereo not drawn)	-37.81
CN1C[C@@H](n2cnc(-c3ccccc3)c2-c2c[nH]cn2)C[C@H]1C(=O)O	-2.319
CCn1ccnc1CN1CCN(CC(O)c2cccc(F)c2)CC1 (stereo not drawn)	152.7
CN(Cc1cccc(C(F)(F)F)c1)Cc1nc(-c2cnccn2)no1	-14.23
O=C(c1ccccc1F)N1CCOC(c2nc(-c3ncccn3)no2)C1 (stereo not drawn)	128.4
CNC(=O)C1CN(C(=O)COc2ccccc2)Cc2cn(C)nc21 (stereo not drawn)	122.8
CN(C)C1CCN(C(=O)c2ccnn2-c2ccc3ccccn23)CC1.O=C(O)C(F)(F)F	64.37
Cc1nnc(C(C)N2CCc3[nH]c4ccc(Cl)cc4c3C2)o1 (stereo not drawn)	96.73
CN(Cc1ccsc1)C(=O)Nc1cccc(N2CCOC2=O)c1	1.632
O=C1NCCCc2[nH]c(Cc3ccc(F)cc3)nc21	-3.55
